Here are results for five compounds from ChEMBL document CHEMBL1961873, “Compounds: GSK PKIS; Assays: Nanosyn kinase panel” (2012).

The structures appear in SMILES notation.

Assay [1] deals with T1, Tyrosine-protein kinase ITK/TSK (Homo sapiens) (UniProt Q08881).
T1 sequence (whole entry): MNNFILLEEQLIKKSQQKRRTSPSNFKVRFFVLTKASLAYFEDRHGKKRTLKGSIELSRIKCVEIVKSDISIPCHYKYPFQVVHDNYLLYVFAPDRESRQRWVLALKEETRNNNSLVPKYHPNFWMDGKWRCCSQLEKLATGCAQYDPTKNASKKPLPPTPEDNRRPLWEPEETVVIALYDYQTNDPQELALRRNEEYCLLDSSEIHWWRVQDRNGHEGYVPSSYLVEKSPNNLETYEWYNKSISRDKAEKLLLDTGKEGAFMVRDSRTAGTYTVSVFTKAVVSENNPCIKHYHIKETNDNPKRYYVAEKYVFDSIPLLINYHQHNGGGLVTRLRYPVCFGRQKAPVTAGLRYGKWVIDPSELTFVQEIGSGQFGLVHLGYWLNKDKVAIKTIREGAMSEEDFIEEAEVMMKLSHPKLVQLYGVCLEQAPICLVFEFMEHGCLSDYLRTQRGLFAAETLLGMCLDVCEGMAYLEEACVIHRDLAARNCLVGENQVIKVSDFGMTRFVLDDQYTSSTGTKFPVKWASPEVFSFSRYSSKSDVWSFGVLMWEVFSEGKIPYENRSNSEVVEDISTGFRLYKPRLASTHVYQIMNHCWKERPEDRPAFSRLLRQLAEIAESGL
As to conditions: at 1 µM.

In assay [2] the target is Tyrosine-protein kinase JAK1 (Homo sapiens) (UniProt P23458). Conditions: at 0.1 µM.
Tyrosine-protein kinase JAK1 (Homo sapiens), sequence (P23458 whole entry): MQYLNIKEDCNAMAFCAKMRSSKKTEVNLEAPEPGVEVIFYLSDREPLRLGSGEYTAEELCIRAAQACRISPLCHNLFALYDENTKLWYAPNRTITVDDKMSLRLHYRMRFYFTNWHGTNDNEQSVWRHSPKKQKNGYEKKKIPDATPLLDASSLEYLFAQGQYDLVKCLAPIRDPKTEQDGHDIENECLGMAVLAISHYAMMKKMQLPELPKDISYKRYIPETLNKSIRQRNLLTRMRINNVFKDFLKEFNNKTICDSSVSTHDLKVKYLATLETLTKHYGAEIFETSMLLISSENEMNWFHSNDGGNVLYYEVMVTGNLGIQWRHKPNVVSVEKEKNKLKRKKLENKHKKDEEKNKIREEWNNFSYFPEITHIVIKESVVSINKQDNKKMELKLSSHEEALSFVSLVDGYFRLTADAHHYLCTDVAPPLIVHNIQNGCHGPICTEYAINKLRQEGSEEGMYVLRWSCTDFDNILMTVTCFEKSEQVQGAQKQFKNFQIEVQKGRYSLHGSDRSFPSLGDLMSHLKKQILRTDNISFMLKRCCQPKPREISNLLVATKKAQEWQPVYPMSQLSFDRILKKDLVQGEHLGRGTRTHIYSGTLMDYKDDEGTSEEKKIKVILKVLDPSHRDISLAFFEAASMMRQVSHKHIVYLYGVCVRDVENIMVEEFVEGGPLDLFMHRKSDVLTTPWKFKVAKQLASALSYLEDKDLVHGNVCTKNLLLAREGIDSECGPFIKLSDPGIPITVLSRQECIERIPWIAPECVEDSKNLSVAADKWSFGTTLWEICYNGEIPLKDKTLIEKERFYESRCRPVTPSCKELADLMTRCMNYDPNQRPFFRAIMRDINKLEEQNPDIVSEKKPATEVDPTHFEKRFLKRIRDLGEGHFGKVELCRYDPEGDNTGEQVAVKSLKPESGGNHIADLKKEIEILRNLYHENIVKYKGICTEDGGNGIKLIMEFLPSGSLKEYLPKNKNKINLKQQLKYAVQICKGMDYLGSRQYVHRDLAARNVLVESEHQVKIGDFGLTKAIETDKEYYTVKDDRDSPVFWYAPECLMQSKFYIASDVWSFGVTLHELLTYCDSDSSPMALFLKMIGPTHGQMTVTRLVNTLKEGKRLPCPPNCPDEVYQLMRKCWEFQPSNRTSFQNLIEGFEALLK
The target is the same in assay [3]. Conditions: at 1 µM.
Assay [4] addresses Tyrosine-protein kinase JAK2 (Homo sapiens) (UniProt O60674). As to conditions: at 0.1 µM.
For assay [5] the target is unchanged. Conditions: at 1 µM.
The target in assay [6] is T2, Tyrosine-protein kinase JAK3 (Homo sapiens) (UniProt P52333).
T2 sequence (whole entry): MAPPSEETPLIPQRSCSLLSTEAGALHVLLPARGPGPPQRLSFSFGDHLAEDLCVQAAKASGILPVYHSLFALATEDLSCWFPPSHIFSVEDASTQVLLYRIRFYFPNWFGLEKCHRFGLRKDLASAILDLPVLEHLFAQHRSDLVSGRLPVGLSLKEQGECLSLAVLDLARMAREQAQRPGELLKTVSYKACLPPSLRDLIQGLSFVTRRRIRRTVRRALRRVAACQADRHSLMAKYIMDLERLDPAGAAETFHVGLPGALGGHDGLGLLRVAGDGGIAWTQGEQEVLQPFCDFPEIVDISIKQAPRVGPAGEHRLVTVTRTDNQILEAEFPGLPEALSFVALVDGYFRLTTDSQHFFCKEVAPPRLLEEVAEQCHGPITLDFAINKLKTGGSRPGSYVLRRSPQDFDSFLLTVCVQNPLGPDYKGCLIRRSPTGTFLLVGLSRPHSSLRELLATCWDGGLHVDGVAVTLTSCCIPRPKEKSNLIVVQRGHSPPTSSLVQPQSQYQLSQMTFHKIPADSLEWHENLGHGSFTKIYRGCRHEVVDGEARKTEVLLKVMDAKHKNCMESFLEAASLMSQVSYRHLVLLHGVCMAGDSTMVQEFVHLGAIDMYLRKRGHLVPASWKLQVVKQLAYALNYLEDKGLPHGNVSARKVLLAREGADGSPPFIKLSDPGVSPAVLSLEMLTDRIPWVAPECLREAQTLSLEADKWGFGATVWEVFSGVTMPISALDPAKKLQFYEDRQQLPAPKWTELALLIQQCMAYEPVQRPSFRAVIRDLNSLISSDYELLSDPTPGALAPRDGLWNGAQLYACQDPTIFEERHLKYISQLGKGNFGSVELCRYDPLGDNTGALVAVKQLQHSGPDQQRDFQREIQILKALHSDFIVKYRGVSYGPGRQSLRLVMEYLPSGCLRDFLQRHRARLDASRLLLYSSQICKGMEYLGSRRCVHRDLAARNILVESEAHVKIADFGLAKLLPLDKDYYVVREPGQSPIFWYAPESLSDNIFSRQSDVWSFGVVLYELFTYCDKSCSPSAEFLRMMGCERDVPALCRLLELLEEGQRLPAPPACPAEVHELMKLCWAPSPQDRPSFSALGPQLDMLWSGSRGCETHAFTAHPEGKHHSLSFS
Conditions: at 0.1 µM.

Assay [7] deals with T2, Tyrosine-protein kinase JAK3 (Homo sapiens). Conditions: at 1 µM.
Assay [8] deals with Vascular endothelial growth factor receptor 2 (Homo sapiens) (UniProt P35968). As to conditions: at 0.1 µM.
Vascular endothelial growth factor receptor 2 (Homo sapiens), sequence (P35968 whole entry): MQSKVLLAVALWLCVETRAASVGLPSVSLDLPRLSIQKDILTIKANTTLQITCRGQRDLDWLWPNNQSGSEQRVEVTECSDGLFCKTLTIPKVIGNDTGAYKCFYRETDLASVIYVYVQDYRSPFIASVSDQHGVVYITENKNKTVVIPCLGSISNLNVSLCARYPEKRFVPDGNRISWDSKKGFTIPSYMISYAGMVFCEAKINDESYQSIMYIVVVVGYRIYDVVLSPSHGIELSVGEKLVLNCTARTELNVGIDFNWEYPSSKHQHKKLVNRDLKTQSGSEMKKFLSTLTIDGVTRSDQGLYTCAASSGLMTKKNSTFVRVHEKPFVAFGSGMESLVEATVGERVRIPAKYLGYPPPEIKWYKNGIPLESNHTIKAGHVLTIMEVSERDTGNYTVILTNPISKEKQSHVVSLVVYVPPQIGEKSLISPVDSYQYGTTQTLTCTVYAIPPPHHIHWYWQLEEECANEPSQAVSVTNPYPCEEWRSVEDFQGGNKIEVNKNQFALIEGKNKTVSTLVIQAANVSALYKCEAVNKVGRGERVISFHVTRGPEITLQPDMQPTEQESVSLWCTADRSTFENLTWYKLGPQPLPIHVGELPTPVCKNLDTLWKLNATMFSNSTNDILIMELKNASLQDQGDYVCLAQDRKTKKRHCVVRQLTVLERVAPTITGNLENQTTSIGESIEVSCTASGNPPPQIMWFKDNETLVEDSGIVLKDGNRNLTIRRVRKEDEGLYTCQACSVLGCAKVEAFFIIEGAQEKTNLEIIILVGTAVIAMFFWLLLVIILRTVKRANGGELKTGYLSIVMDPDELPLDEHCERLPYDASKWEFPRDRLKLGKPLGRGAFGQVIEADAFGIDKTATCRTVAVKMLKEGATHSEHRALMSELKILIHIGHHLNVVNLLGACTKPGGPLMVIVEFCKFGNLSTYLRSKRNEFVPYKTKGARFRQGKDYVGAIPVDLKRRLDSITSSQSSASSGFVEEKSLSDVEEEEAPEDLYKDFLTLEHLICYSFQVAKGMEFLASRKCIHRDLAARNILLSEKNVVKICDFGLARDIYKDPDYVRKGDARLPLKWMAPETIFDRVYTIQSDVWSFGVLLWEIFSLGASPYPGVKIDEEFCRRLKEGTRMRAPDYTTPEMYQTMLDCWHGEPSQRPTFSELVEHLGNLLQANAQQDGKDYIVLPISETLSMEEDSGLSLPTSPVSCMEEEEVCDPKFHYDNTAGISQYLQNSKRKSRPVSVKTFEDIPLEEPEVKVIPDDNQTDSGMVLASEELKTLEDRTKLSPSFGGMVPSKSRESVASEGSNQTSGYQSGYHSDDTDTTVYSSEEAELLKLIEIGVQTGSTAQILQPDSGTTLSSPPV
Assay [9] has the same target. As to conditions: at 1 µM.
In assay [10] the target is Mast/stem cell growth factor receptor Kit (Homo sapiens) (UniProt P10721). Conditions: at 0.1 µM.
Mast/stem cell growth factor receptor Kit (Homo sapiens), sequence (P10721 whole entry): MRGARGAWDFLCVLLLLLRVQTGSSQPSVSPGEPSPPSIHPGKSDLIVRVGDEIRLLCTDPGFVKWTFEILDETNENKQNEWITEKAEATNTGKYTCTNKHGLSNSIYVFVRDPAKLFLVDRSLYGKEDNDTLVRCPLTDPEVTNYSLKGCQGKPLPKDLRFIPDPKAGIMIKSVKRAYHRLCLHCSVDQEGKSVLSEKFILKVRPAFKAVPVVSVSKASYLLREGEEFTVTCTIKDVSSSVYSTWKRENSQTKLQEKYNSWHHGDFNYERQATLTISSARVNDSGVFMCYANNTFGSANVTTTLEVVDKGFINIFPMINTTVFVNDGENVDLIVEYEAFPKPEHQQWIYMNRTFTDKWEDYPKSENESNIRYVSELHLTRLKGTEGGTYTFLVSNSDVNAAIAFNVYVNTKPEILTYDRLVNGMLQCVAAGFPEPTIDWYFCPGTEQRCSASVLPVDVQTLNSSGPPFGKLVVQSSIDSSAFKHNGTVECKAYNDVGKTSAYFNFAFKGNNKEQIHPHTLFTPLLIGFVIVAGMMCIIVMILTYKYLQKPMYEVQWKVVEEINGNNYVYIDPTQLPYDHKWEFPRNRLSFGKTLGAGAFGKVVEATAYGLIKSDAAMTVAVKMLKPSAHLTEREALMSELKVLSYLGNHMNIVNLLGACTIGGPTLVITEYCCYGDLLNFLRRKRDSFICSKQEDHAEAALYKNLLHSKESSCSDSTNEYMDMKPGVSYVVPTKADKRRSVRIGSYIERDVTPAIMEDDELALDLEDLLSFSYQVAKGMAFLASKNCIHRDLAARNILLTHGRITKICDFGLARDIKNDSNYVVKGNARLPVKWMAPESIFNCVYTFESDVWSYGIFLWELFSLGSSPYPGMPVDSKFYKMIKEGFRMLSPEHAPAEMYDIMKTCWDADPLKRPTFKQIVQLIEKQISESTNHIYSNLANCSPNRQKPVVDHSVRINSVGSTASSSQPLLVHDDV
The target is the same in assay [11]. Conditions: at 1 µM.
Assay [12] has as its system Mast/stem cell growth factor receptor Kit (Homo sapiens), P10721 [D816V]. As to conditions: at 0.1 µM.
The test system is the same in assay [13]. Conditions: at 1 µM.
Assay [14] concerns Mast/stem cell growth factor receptor Kit (Homo sapiens), P10721 [T670I]. Conditions: at 0.1 µM.
Mast/stem cell growth factor receptor Kit (Homo sapiens), P10721 [T670I], sequence (P10721 whole entry T670I): as the sequence (P10721 whole entry) above, with T670I counted along it
Assay [15] shares this test system. Conditions: at 1 µM.
Assay [16] relates to Mast/stem cell growth factor receptor Kit (Homo sapiens), P10721 [V560G]. Conditions: at 0.1 µM.
Mast/stem cell growth factor receptor Kit (Homo sapiens), P10721 [V560G], sequence (P10721 whole entry V560G): as the sequence (P10721 whole entry) above, with V560G counted along it
Assay [17] has the same test system. Conditions: at 1 µM.
Assay [18] concerns the target Tyrosine-protein kinase Lck (Homo sapiens) (UniProt P06239). Conditions: at 0.1 µM.
Assay [19] shares this target. As to conditions: at 1 µM.
The target of assay [20] is Leukocyte tyrosine kinase receptor (Homo sapiens) (UniProt P29376). As to conditions: at 0.1 µM.

Tyrosine-protein kinase JAK2 (Homo sapiens), sequence (O60674 whole entry): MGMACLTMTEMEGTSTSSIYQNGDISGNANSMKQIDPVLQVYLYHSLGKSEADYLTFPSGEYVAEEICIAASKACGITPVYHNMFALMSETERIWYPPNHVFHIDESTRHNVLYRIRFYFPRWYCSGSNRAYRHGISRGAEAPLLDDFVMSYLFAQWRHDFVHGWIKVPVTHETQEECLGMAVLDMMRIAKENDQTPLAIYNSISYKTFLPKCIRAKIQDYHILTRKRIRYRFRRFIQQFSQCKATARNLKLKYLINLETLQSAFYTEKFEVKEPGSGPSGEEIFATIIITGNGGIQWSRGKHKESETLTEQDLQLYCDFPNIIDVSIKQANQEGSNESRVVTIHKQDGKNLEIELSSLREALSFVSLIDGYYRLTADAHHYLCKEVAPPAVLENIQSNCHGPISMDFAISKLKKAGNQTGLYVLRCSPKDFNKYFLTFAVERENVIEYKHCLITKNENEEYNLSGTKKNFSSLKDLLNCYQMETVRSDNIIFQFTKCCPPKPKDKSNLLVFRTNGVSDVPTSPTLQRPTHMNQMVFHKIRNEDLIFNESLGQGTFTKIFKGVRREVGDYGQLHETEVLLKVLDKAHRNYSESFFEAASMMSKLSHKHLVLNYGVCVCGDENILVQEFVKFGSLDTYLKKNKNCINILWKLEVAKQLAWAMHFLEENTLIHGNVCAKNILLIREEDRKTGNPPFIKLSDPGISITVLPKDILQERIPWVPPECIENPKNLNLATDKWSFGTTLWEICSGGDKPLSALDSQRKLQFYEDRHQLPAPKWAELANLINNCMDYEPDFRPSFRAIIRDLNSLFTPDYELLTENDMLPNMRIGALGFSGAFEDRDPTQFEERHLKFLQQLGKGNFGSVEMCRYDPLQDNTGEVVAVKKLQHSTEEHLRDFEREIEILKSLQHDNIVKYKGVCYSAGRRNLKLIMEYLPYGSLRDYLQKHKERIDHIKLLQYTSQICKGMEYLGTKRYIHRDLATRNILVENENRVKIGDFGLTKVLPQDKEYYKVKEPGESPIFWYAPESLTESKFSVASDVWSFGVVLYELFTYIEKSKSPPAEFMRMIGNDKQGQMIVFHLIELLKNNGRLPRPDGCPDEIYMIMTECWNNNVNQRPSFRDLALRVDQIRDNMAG
Mast/stem cell growth factor receptor Kit (Homo sapiens), P10721 [D816V], sequence (P10721 whole entry D816V): as the sequence (P10721 whole entry) above, with D816V counted along it

The inhibition is the drop in the measured response relative to a control, in per cent. As to `Cc1nc(-c2ccccc2)n2nc(NCCCN3CCOCC3)ncc12`, the inhibition in [1] was 1.89%; in assay [2], 3.7%; in assay [3], 4.63%; in [4] it was 0.5%; in assay [5], 1.89%; in assay [6], -2.38%. In addition, the inhibition in assay [7] came out at 0.04%; in assay [8] it was 2.59%; in assay [9], 5.25%; in assay [10] it was 3.52%; in assay [11] it was 8.46%; in assay [12], 1.35%. Besides, the inhibition in assay [13] was 1.56%; in assay [14] it was 1.72%; in assay [15], 1.33%; in assay [16], -1.38%; in assay [17], 0.39%; in assay [18], 2.08%. The inhibition in [19] was found to be 5.01%; in assay [20], 2.89%.

Turning to `N#Cc1c(NC(=O)c2ccccc2F)sc2c1CCCC2`, the inhibition in [1] was 0.32%; in assay [2] it was 0.4%; in assay [3], -1.49%; in assay [4], -0.7%; in assay [5], -1.01%; in assay [6], -1.04%. For the same compound, the inhibition in assay [7] is 2.45%; in [8], -3.31%; in [9], -0.36%; in [10] it was -4.4%; in [11], -1.43%; in [12], -1.25%. Moreover, the inhibition in assay [13] was -3.62%; in [14], -0.75%; in assay [15], 0.26%; in assay [16], 2.34%; in assay [17], 2.89%; in assay [18], 0.15%. Besides, the inhibition is 4.08% in assay [19] and -1.29% in [20].

Turning to `Cc1ccc(O)cc1Nc1ccnc2ccc(S(C)(=O)=O)cc12`, the inhibition is 1.21% in assay [1]; 3.67% in assay [2]; 11.8% in assay [3]; 1.33% in assay [4]; 2.12% in [5]; -1.23% in [6]. The inhibition in [7] came out at 0.26%; in assay [8], 70.1%; in assay [9], 71.1%; in [10], 13.2%; in [11], 48.2%; in assay [12] it was 38.2%. Besides, the inhibition was 84.5% in [13]; 4.38% in assay [14]; 8% in assay [15]; 8.1% in [16]; 53.7% in [17]; 86.3% in assay [18]. Moreover, the inhibition in [19] came out at 97.1%; in assay [20] it was 4.66%.

Take `Cc1ccc(C(=O)NC2CC2)cc1-c1ccc2[nH]ncc2c1`: the inhibition in [1] is -0.97%; in [2], -3.33%; in [3] it was -8.73%; in assay [4], -1.66%; in assay [5] it was -1.51%; in assay [6] it was 1.08%. Moreover, the inhibition was 2.55% in assay [7]; -3.15% in assay [8]; 3.28% in assay [9]; -5.04% in assay [10]; 9.73% in assay [11]; -2.2% in [12]. In addition, the inhibition in assay [13] was -3.32%; in assay [14] it was -2.37%; in [15], -3.32%; in assay [16], 1.39%; in assay [17], 6.83%; in assay [18], -0.97%. In addition, the inhibition in assay [19] is 1.92%; in assay [20], -2.04%.

On to `COc1cc2ncnc(Nc3ccc(C)c(O)c3)c2cc1OC`, for which the inhibition in assay [1] is 1.28%; in [2], 1.62%; in [3], 12.6%; in [4], 1.49%; in [5], 0.53%; in assay [6], -1.17%. For the same compound, the inhibition in assay [7] stood at 2.14%; in [8] it was 75.4%; in assay [9] it was 72%; in assay [10], 9.08%; in [11], 40.5%; in assay [12] it was 44%. The inhibition in assay [13] stood at 88.3%; in assay [14], 3.54%; in assay [15] it was 2.94%; in assay [16] it was 5.53%; in assay [17], 35.8%; in assay [18] it was 25%. For the same compound, the values for the inhibition in [19] and in [20] were 72.2% and 6.58%, respectively.
